biological target: AgAbp1; assay: SPOT peptide array binding signal intensity (averaged, normalized) (arbitrary units (background-subtracted, floor 0; scale differs between SH3 domains)); higher = stronger binding of the SH3 domain to the peptide
How it was run: (§1)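 To measure binding, SH3 domains from four yeast species were fused to GST, expressed in E. coli BL21(DE3) and purified on glutathione Sepharose. Each domain was incubated at 10 μg/ml overnight at 4°C on cellulose membranes with synthetic 15-mer peptides whose cysteines were replaced by serines. Anti-GST antibody, an HRP anti-mouse secondary and luminol were used for detection, and images were quantified with Genespotter. Reported binding signal is normalized, background-subtracted spot intensity averaged over replicates, in arbitrary units that differ between domains.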

Row | Binder | SPOT peptide array binding signal intensity
1 | RRSKSLPTTPGIRSG | 744

biological target: AgBbc1; assay: as above
How it was run: as §1

Row | Binder | SPOT peptide array binding signal intensity
2 | RRSKSLPTTPGIRSG | 104

biological target: AgBem1-D1; assay: as above
How it was run: as §1

Row | Binder | SPOT peptide array binding signal intensity
3 | RRSKSLPTTPGIRSG | 348

biological target: AgBzz1-D1; assay: as above
How it was run: as §1

Row | Binder | SPOT peptide array binding signal intensity
4 | RRSKSLPTTPGIRSG | 45

biological target: AgBzz1-D2; assay: as above
How it was run: as §1

Row | Binder | SPOT peptide array binding signal intensity
5 | RRSKSLPTTPGIRSG | 43

biological target: AgCyk3; assay: as above
How it was run: as §1

Row | Binder | SPOT peptide array binding signal intensity
6 | RRSKSLPTTPGIRSG | 4

biological target: AgFus1; assay: as above
How it was run: as §1

Row | Binder | SPOT peptide array binding signal intensity
7 | RRSKSLPTTPGIRSG | 120

biological target: AgHof1; assay: as above
How it was run: as §1

Row | Binder | SPOT peptide array binding signal intensity
8 | RRSKSLPTTPGIRSG | 158

biological target: AgHse1; assay: as above
How it was run: as §1

Row | Binder | SPOT peptide array binding signal intensity
9 | RRSKSLPTTPGIRSG | 816

biological target: AgLsb1; assay: as above
How it was run: as §1

Row | Binder | SPOT peptide array binding signal intensity
10 | RRSKSLPTTPGIRSG | 50.8

biological target: AgLsb4; assay: as above
How it was run: as §1

Row | Binder | SPOT peptide array binding signal intensity
11 | RRSKSLPTTPGIRSG | 128

biological target: AgMyo5; assay: as above
How it was run: as §1

Row | Binder | SPOT peptide array binding signal intensity
12 | RRSKSLPTTPGIRSG | ≤ 0

biological target: AgNbp2; assay: as above
How it was run: as §1

Row | Binder | SPOT peptide array binding signal intensity
13 | RRSKSLPTTPGIRSG | 213

biological target: AgRvs167; assay: as above
How it was run: as §1

Row | Binder | SPOT peptide array binding signal intensity
14 | RRSKSLPTTPGIRSG | 2.33

biological target: AgSho1; assay: as above
How it was run: as §1

Row | Binder | SPOT peptide array binding signal intensity
15 | RRSKSLPTTPGIRSG | 4520

biological target: AgSla1-D1-D2; assay: as above
How it was run: as §1

Row | Binder | SPOT peptide array binding signal intensity
16 | RRSKSLPTTPGIRSG | 469

biological target: AgSla1-D3; assay: as above
How it was run: as §1

Row | Binder | SPOT peptide array binding signal intensity
17 | RRSKSLPTTPGIRSG | 1.75

biological target: CaAbp1-D1; assay: as above
How it was run: as §1

Row | Binder | SPOT peptide array binding signal intensity
18 | RRSKSLPTTPGIRSG | 1220

biological target: CaAbp1-D2; assay: as above
How it was run: as §1

Row | Binder | SPOT peptide array binding signal intensity
19 | RRSKSLPTTPGIRSG | 1180

biological target: CaBbc1; assay: as above
How it was run: as §1

Row | Binder | SPOT peptide array binding signal intensity
20 | RRSKSLPTTPGIRSG | 216

biological target: CaBem1-D1; assay: as above
How it was run: as §1

Row | Binder | SPOT peptide array binding signal intensity
21 | RRSKSLPTTPGIRSG | 54

biological target: CaBzz1-D1; assay: as above
How it was run: as §1

Row | Binder | SPOT peptide array binding signal intensity
22 | RRSKSLPTTPGIRSG | 292

biological target: CaBzz1-D2; assay: as above
How it was run: as §1

Row | Binder | SPOT peptide array binding signal intensity
23 | RRSKSLPTTPGIRSG | 115

biological target: CaCyk3; assay: as above
How it was run: as §1

Row | Binder | SPOT peptide array binding signal intensity
24 | RRSKSLPTTPGIRSG | 17

biological target: CaFus1; assay: as above
How it was run: as §1

Row | Binder | SPOT peptide array binding signal intensity
25 | RRSKSLPTTPGIRSG | 450

biological target: CaHof1; assay: as above
How it was run: as §1

Row | Binder | SPOT peptide array binding signal intensity
26 | RRSKSLPTTPGIRSG | ≤ 0

biological target: CaHse1; assay: as above
How it was run: as §1

Row | Binder | SPOT peptide array binding signal intensity
27 | RRSKSLPTTPGIRSG | 31.5

biological target: CaLsb1; assay: as above
How it was run: as §1

Row | Binder | SPOT peptide array binding signal intensity
28 | RRSKSLPTTPGIRSG | 3.5

biological target: CaLsb4; assay: as above
How it was run: as §1

Row | Binder | SPOT peptide array binding signal intensity
29 | RRSKSLPTTPGIRSG | 276

biological target: CaMyo5; assay: as above
How it was run: as §1

Row | Binder | SPOT peptide array binding signal intensity
30 | RRSKSLPTTPGIRSG | 7.5

biological target: CaNbp2; assay: as above
How it was run: as §1

Row | Binder | SPOT peptide array binding signal intensity
31 | RRSKSLPTTPGIRSG | 430

biological target: CaRvs167; assay: as above
How it was run: as §1

Row | Binder | SPOT peptide array binding signal intensity
32 | RRSKSLPTTPGIRSG | 15.2

biological target: CaRvs167-3; assay: as above
How it was run: as §1

Row | Binder | SPOT peptide array binding signal intensity
33 | RRSKSLPTTPGIRSG | 55.5

biological target: CaSho1; assay: as above
How it was run: as §1

Row | Binder | SPOT peptide array binding signal intensity
34 | RRSKSLPTTPGIRSG | 1030

biological target: CaSla1-D1-D2; assay: as above
How it was run: as §1

Row | Binder | SPOT peptide array binding signal intensity
35 | RRSKSLPTTPGIRSG | 2240

biological target: CaSla1-D3; assay: as above
How it was run: as §1

Row | Binder | SPOT peptide array binding signal intensity
36 | RRSKSLPTTPGIRSG | ≤ 0

biological target: ScAbp1; assay: as above
How it was run: as §1

Row | Binder | SPOT peptide array binding signal intensity
37 | RRSKSLPTTPGIRSG | 261

Source: the supplement of paper PMC4466140
